Source: PubChem
Pol eta inh: qHTS for Inhibitors of Polymerase Eta. DNA polymerase eta (Homo sapiens), Q9Y253. recombinant Pol eta, fluorescent DNA replication assay. Potency, µM (doses to about 114 µM), most hits filed as inhibitors. 390,000 tested, 1.2% active. AID 588591, 2011
Target sequence (Q9Y253 whole entry, looked up): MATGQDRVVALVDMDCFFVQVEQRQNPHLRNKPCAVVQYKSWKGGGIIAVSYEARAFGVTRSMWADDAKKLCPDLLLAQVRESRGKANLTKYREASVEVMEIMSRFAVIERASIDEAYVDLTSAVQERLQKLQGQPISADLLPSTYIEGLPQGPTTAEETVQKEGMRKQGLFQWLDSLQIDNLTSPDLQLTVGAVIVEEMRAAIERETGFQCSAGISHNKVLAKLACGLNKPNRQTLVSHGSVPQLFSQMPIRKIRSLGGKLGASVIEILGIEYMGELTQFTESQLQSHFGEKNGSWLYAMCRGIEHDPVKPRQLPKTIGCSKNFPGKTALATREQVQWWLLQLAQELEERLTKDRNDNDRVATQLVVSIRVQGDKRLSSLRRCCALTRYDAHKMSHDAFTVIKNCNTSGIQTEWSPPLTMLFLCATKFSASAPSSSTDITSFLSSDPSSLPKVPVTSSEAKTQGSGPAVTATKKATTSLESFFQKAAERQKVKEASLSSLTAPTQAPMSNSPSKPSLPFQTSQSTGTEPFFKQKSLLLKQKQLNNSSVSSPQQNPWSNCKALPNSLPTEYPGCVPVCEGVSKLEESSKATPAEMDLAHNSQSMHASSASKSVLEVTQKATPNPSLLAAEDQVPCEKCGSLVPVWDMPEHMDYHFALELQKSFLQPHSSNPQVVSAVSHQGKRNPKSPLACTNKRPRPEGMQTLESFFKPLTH
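Pol eta at 10 nM preincubated with compounds 15 min at room temperature; reaction started with fluorescent substrate (50 nM final) and read kinetically at 0 and 10 min.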
WRN helicase inh: qHTS for Inhibitors of WRN Helicase; Bifunctional 3'-5' exonuclease/ATP-dependent helicase WRN (Homo sapiens), Q14191; WRN helicase unwinding, fluorescent forked duplex, kinetic; Potency, µM (top dose mostly 114 µM), usual class: inhibitors; 360,000 tested, 0.46% active; note: nearly all actives have a fitted effect of over 55% in size
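Fluorescence dequenching readout, ex 525 nm/em 598 nm, kinetic mode: forked duplex DNA (100 nM final) with adjacent fluorophore and quencher unwound by WRN (20 nM final) with 2 mM ATP. Compound preincubation 15 min, room temperature.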
POLI inh: qHTS for Inhibitors of Polymerase Iota | Pol iota fluorescent replication assay, 10 min | Potency, µM (titrated, usually from 115 µM), usual class: inhibitors | 390,000 tested, 1% active
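Pol iota at 10 nM preincubated 15 min with compounds at room temperature; reaction started with fluorescent substrate, 50 nM final. Fluorescence read kinetically at 0 and 10 min; buffer-only wells as negative control.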
FEN1 inh: qHTS Assay for the Inhibitors of Human Flap endonuclease 1 (FEN1); Recombinant FEN1 flap cleavage, fluorescence, 15 min; P39748; Potency, µM (top dose mostly 114 µM), actives largely listed as inhibitors; 390,000 tested, 0.35% active; note: nearly all actives have a fitted effect of over 65% in size
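Quantitative HTS format: each compound was titrated, incubated with 10 nM nuclease for 15 min at room temperature, then challenged with flap substrate at 50 nM final. Signal change over 15 min gave concentration–effect curves.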
Pol beta inh: qHTS Assay for Inhibitors of DNA Polymerase Beta; Potency, µM (doses to about 114 µM), actives largely listed as inhibitors; AID 485314, 2010; Pol beta primer extension/strand displacement, fluorescence kinetic; P06746; 340,000 tested, 1.3% active
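Reaction started by 50 nM substrate onto compound-treated Pol beta (10 nM, 15 min preincubation, room temperature); plates read at 0 min and 10 min. Normalized concentration-effect data fitted by four-parameter Hill equation.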
POLK inh: qHTS for Inhibitors of Polymerase Kappa | purified Pol kappa, fluorescent DNA synthesis assay, 10 min | Potency, µM (titrated, usually from 107 µM), hits mostly inhibitors | AID 588579, 2011 | 400,000 tested, 0.53% active
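Here, compound and 10 nM enzyme are combined for 15 min at room temperature; adding 50 nM substrate (final) starts DNA synthesis, tracked by fluorescence at 0 and 10 min against buffer-only wells.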
Each line names hits and unclear results; the compound was inactive in the other large screens. A selection: hits, their analogues and other compounds. The true share with any hit is near 2.4%. Calls come from the whole dose curve; as a rule, active = well fitted curve in the direction sought with a large enough effect; inconclusive = small, poorly fitted or top-dose-only effect, or another doubt; inactive = no such curve, though single readings can be large; an effect the other way counts as inactive or inconclusive.

Cc1cccc(C)c1Nc1c(-c2ccc(Cl)s2)nc2ncccn12	none (no result: WRN helicase inh)
Cc1cc(C)cc(NC(=O)CSc2nc(=O)[nH]c3c2CCC3)c1	none (no result: WRN helicase inh)
Cc1oc(-c2cccc(Cl)c2)nc1CS(=O)(=O)CC(=O)NC(C)CCc1ccccc1 (stereo unspecified)	POLI inh 89µM (no result: WRN helicase inh)
CC(=O)c1c(CC(=O)O)[nH]n(-c2nc3ccccc3s2)c1=O	Pol eta inh 50µM, WRN helicase inh inconclusive, POLI inh inconclusive, Pol beta inh 32µM, POLK inh inconclusive
Cc1ccc(NS(=O)(=O)c2cc([N+](=O)[O-])ccc2NNC(=S)Nc2cccc(Cl)c2)c(C)c1	Pol eta inh 39.8µM, WRN helicase inh inconclusive, FEN1 inh inconclusive, Pol beta inh inconclusive
Nc1cc2nc3ccccc3oc-2cc1=O	Pol eta inh inconclusive, POLI inh 20µM, FEN1 inh inconclusive, Pol beta inh 25.1µM, POLK inh 44.7µM
O=C(COc1ccc(F)cc1)OCc1cc(=O)n2nc(-c3cccs3)sc2n1	POLI inh inconclusive, Pol beta inh inconclusive, POLK inh inconclusive (no result: WRN helicase inh)
CCCC(=NCCc1c(C)[nH]c2ccccc12)C1=C(O)CC(c2ccccc2)CC1=O (stereo unspecified)	POLI inh 89µM
CCOc1ccc(NC(=O)CN2C(=O)c3ccccc3Sc3ccc(C(=O)OC)cc32)cc1	Pol eta inh inconclusive, Pol beta inh 79µM (no result: WRN helicase inh)
COC(=O)CCC/C=C1/SCC(NC(=O)c2ccccc2)C1=O (stereo unspecified)	Pol eta inh inconclusive, POLI inh 45µM
COc1ccc(-c2nnc(SCC(=O)N3CCC(C)CC3)o2)cc1	none (no result: WRN helicase inh)
CCOc1ccc(-n2c(SCC(=O)Nc3ccc(CC)cc3)nc3c(oc4ccccc43)c2=O)cc1	POLI inh inconclusive (no result: WRN helicase inh)
Cc1ccc(C(=O)N2CC(=O)Nc3ccc(Br)cc3C2c2ccc(F)cc2)cc1C (stereo unspecified)	none (no result: WRN helicase inh)
CN(C)c1ccc(/C=C/C(=O)c2cc(Cl)ccc2O)cc1	Pol eta inh inconclusive, WRN helicase inh 50µM
C#CCOCCOCCOCCNc1nc(N2CCN(C(=O)CCCCCCCCCCNC(=O)Cn3cc(CCCCCN)nn3)CC2)nc(N2CCN(C(=O)CCCCCCCCCCNC(=O)[C@H]([C@@H](C)CC)n3cc(CCCCN=C(N)N)nn3)CC2)n1	Pol eta inh 79µM, WRN helicase inh 32µM, POLI inh inconclusive, FEN1 inh 20µM (no result: Pol beta inh)
O=C(COc1ccccc1/C=C1\SC(=O)NC1=O)Nc1ccccc1	Pol eta inh 18µM, WRN helicase inh inconclusive, POLI inh inconclusive
Nc1cc2nsnc2cc1Br	Pol eta inh 3.55µM, WRN helicase inh inconclusive, POLI inh 3.55µM, FEN1 inh inconclusive, Pol beta inh inconclusive
COc1cc(/C=C2/C(=N)N3C=CSC3=NC2=O)ccc1OCCCOc1ccccc1C	FEN1 inh inconclusive
Cc1nn(-c2cccc(C(=O)O)c2)c(C)c1[N+](=O)[O-]	none
Cc1ccnc2c1ccc1c(C)ccnc12	FEN1 inh 25.1µM (no result: Pol beta inh)
COC(=O)c1ccc(NC(=O)CC2C(=O)N(c3cccc(OC)c3)C(=O)N2Cc2cccs2)cc1 (stereo unspecified)	none (no result: WRN helicase inh)
O=C1c2ccccc2C(=O)C2OC12 (stereo unspecified)	Pol beta inh 71µM (no result: Pol eta inh, WRN helicase inh, POLI inh, FEN1 inh, POLK inh)
COc1ccc(CCn2c(NN)nc3c2c(=O)[nH]c(=O)n3C)cc1	Pol eta inh 89.1µM, POLI inh 25.1µM
CO[C@]1(NC(=O)CSCC#N)C(=O)N2C(C(=O)O)=C(CSc3nnnn3C)CS[C@H]21	none (no result: Pol eta inh, WRN helicase inh, POLI inh, FEN1 inh, Pol beta inh)
Cc1cc(C)cc(-n2c(SCC(N)=O)nc3c([nH]c4ccccc43)c2=O)c1	none (no result: WRN helicase inh)
CC1CCC(NC(=O)c2ccc3c(c2)N(Cc2cccc(F)c2)C(=O)c2ccccc2S3)CC1 (stereo unspecified)	Pol eta inh inconclusive, POLI inh 89µM (no result: WRN helicase inh)
O=C(NCC(c1ccc2c(c1)OCO2)N1CCN(c2ccccc2)CC1)C(=O)Nc1ccc(F)cc1 (stereo unspecified)	none (no result: WRN helicase inh)
COc1ccc(S(=O)(=O)c2c(N)n(Cc3ccco3)c3nc4ccccc4nc23)cc1	Pol eta inh 7.9µM, WRN helicase inh 35µM, POLI inh 7.9µM, FEN1 inh inconclusive, Pol beta inh inconclusive, POLK inh 25µM
COCCn1c(=O)c(-c2ccccc2)nc2cnc(N(C)C)nc21	none (no result: Pol eta inh, WRN helicase inh, POLI inh, FEN1 inh, Pol beta inh)
OCCSc1nc(-c2ccccc2)nc2ccc(F)cc12	POLI inh 79µM, Pol beta inh inconclusive, POLK inh inconclusive
O=C(OCc1cc(=O)n2nc(-c3cccs3)sc2n1)c1cccc(F)c1	Pol eta inh inconclusive, POLI inh inconclusive, Pol beta inh 17.8µM (no result: WRN helicase inh)
COc1ccc(-c2cc(OC(=O)c3ccc(Cl)cc3)c3c(C)oc(C)c3c(=O)c2)cc1	POLI inh inconclusive, POLK inh inconclusive (no result: WRN helicase inh)
O=C1CCCC/C1=C\Nc1ccc(O)cc1	POLI inh 25.1µM
COc1cccc(N2[C@@H](CC(C)=O)c3ccc(/C=C/C(C)=O)cc3S2(=O)=O)c1	Pol eta inh inconclusive, POLI inh 20µM (no result: Pol beta inh)
CC(=O)N1N=C(c2ccc(Cl)cc2)CC1c1ccco1 (stereo unspecified)	none
CCN(c1ccc(N=Cc2c(O)n(Cc3ccc(OC)cc3)c(=O)c3ccccc23)cc1)C(C)C	WRN helicase inh 40µM
O=C(NCC(c1ccco1)S(=O)(=O)c1ccc(Cl)cc1)c1ccc(C(F)(F)F)cc1 (stereo unspecified)	none (no result: WRN helicase inh)
O=[N+]([O-])c1cc(-c2nc(-c3ccccc3)no2)ccc1NCCc1ccccc1	none (no result: WRN helicase inh)
O=C(COc1ccccc1[N+](=O)[O-])OCC(=O)c1ccc(Br)s1	Pol eta inh 79.4µM (no result: Pol beta inh)
COc1cc(C2c3c(oc4ccccc4c3=O)C(=O)N2c2nccs2)ccc1O (stereo unspecified)	Pol eta inh 79µM
Cc1nc(-c2ccncc2)sc1C(=O)Nc1ccc(Br)cc1	Pol beta inh 16µM
CCOc1cccc(CNc2ccc(O)cc2)c1OCc1ccccc1Cl	Pol eta inh inconclusive, WRN helicase inh inconclusive, POLI inh 8.9µM, FEN1 inh inconclusive
O=C(CN1C(=O)CSc2ccc(S(=O)(=O)N3CCCC3)cc21)Nc1cccc(Cl)c1	none (no result: WRN helicase inh)
Cc1ccc(N=Nc2c(N)[nH]n3c(=O)cc(-c4ccccc4)nc23)cc1	none
O=C(NCc1ccc(Cl)cc1)C1CCCN(c2ncnc3onc(-c4ccc(F)cc4)c23)C1 (stereo unspecified)	none (no result: WRN helicase inh)
Cc1cccc(N2CCN(c3nc4ccc(C)cc4n4cnnc34)CC2C)c1 (stereo unspecified)	none (no result: WRN helicase inh)
CCN(CC(=O)NC1CCS(=O)(=O)C1)S(=O)(=O)c1ccc(F)cc1 (stereo unspecified)	Pol eta inh inconclusive, Pol beta inh 15.8µM
